# Pf growth 96h: P. falciparum growth inhibition at 96 hour, primary screen for plastid delayed-death inhibitors | hit rate 6.9% among 320,000 | P. falciparum luciferase reporter growth, 96 h | AID 504834 | Potency, µM (series often up to 28.7 µM), without a hit: top-dose activity change, negative = inhibition, most hits filed as inhibitors; further: on the % scale 0 is the no-effect control and ±100 the full control effect
#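 Erythrocytes infected with luciferase-expressing P. falciparum were dispensed at 2% hematocrit and 0.05% parasitemia (final), then incubated with compounds 96 hours at 37 C in 5% CO2. Luminescence after detection reagent addition reported growth.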
# NS1 function inh: blocks influenza NS1 protein function. Potency, µM (doses to about 46.1 µM), inactives show top-dose activity, positive = more growth. hit rate 0.4% among 270,000. AID 2326; calls by dose curve; further: actives are rising curves; nearly all actives have a fitted effect of over 50% in size
#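 In this qHTS, NS1 from influenza A is expressed in budding yeast, where it slows growth. Cells are switched from glucose to 2% galactose medium (pH 6.0, -URA), treated with compound, and growth recovery is read at OD600.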
# SARS PLP yeast: SARS-CoV PLP inhibition in yeast | S. cerevisiae expressing SARS-CoV PLpro, growth rescue | Potency, µM (series often up to 32.9 µM), without a hit: top-dose activity, positive = growth rescue, hits mostly activators | hit rate 0.19% among 330,000 | AID 485353; calls by dose curve; further: 0% is about no effect; nearly all actives have a fitted effect of over 55% in size
# Pf growth 48h: P. falciparum growth inhibition at 48 hours (one generation); P. falciparum luciferase growth in erythrocytes, 48 h; hit rate 5.9% among 310,000; Potency, µM (highest dose often 28.7 µM), without a hit: at the highest dose activity change, negative = inhibition, most hits filed as inhibitors; further: on the % scale 0 is the no-effect control and ±100 the full control effect
#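 Compounds are pin-transferred into medium, infected erythrocytes (2% hematocrit, 0.1% parasitemia final) are added, and plates sit one parasite generation at 37 C in 5% CO2. Detection reagent is then added and luminescence measured.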
# RE007 growth inh: less growth of the S. pombe RE007 Vpr strain | S. pombe RE007 Vpr strain, BacTiter-Glo ATP luminescence, 24 h | hit rate 0.21% among 360,000 | Potency, µM (titrated, usually from 92.2 µM), without a hit: top-dose activity change, negative = less growth, most hits filed as inhibitors | AID 651644; active means well fitted falling curve with a large enough effect; inconclusive means small, poorly fitted or top-dose-only effect; inactive means no such curve, though single readings can be large or run the other way; further: on the % scale 0 is the no-effect control and ±100 the full control effect; nearly all actives have a fitted effect of over 50% in size
#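 Fission yeast strain RE007, carrying one chromosomally integrated HIV-1 vpr copy, was seeded at OD 0.01 in PMG+AL medium with 23 nL pinned compound. After 24 h at 30 °C and 99% humidity, viability was read by BacTiter-Glo luminescence.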
# An asterisk follows results filed as active; ? = inconclusive; · = no result given. This is a sample that favours compounds with a hit; in the whole collection about 9.5% have one here. Unless noted, the call rests on the fitted dose curve; in most records, active means well fitted inhibition curve with a large enough effect; inconclusive means small, poorly fitted or top-dose-only effect, or another doubt; inactive means no such curve, though single readings can be large or run the other way. Potency means the concentration at half of the fitted maximal effect.
SMILES,Pf growth 96h,NS1 function inh,SARS PLP yeast,Pf growth 48h,RE007 growth inh
COc1ccc(S(=O)(=O)N2CCOCC2)cc1C(=O)NC1CCCCCC1,?,·,-4%,-24%,2%
COc1ccc(OC)c(CNn2c(-c3ccccc3F)nc3ccccc3c2=O)c1,-9%,·,-8%,?,0%
CCCNc1nc(Nc2ccc(C)cc2)nc(N2CCCC2)n1,2.1µM*,-123%,-33%,·,-17%
CCCc1cc(=O)oc2cc(OC(C)C(=O)NCc3ccccn3)c(Cl)cc12 (stereo not drawn),10µM*,-10%,-3%,-8%,-8%
CCOC(=O)c1[nH]c(C)c(C(=O)/C=C/c2ccc(C(=O)O)cc2)c1C,?,-4%,19%,12µM*,3%
CCOc1ccc(Cl)cc1C1=CC(=O)C[C@H](c2ccc(OC)cc2)C1,?,·,2%,?,-2%
CCOc1ccc(N(CC(=O)NC2CCCC2)C(=O)CSc2nnc(COc3ccccc3)o2)cc1,7.4µM*,3%,-9%,·,-12%
COc1cccc(N(C(=O)CCl)C(C(=O)NCCc2ccccc2)c2cccs2)c1 (stereo not drawn),9.3µM*,-25%,-21%,12µM*,8%
CCOC(=O)[C@@H](C)N(Cc1ccc(OC)cc1)S(=O)(=O)N(Cc1ccccc1)[C@H](C(=O)OC)C(C)C,?,·,-5%,10µM*,6%
COc1ccccc1OCC(=O)NCCNC(=O)COc1ccccc1OC,2.3µM*,-8%,0%,?,13%
Cc1cccc(NC(=O)c2ccccc2NC(=O)c2ccccc2)n1,0%,-3%,-1%,0%,6%
CCOC(=O)Cc1csc(NC(=O)CSc2cc(Cl)ccc2Cl)n1,-17%,-13%,13%,11%,7%
CCOC(=O)c1cnc2ccc(Br)cc2c1NCCO,3%,-2%,·,4%,-9%
CCCCN(C)S(=O)(=O)c1cc(Br)cc2c1N(C(=O)C1CC1)CC2,?,-85%,-17%,4.7µM*,-7%
Cc1ccc(C)c(S(=O)(=O)N2CCN(C(=O)c3sccc3C)CC2)c1,-11%,·,5%,?,7%
CC(O)CNC(=O)Cc1cc(=O)[nH]c(=O)[nH]1 (stereo not drawn),43%,4%,1%,15%,-6%
CC1=NN(c2cccc(C(=O)O)c2)C(=O)/C1=C\C=C/c1ccccc1,-11%,·,-6%,?,-26%
Cc1ccc(SC2=C(Sc3ccc(C)cc3)C(=O)c3ccccc3C2=O)cc1,0.74µM*,5%,-6%,0.41µM*,-13%
COc1cc(C(CCN2CCN(c3ccccc3)CC2)c2c(OC)cc(OC)c3c(C)cc(=O)oc23)cc(OC)c1OC (stereo not drawn),3.7µM*,-7%,2%,2.6µM*,-7%
O=C(NC(=S)N1CCN(c2ccc(C(F)(F)F)cc2[N+](=O)[O-])CC1)c1cccs1,4.1µM*,19%,-39%,-6%,-19%
Cc1cccc(C)c1-n1nnnc1C1(C)CCC(=O)N1Cc1cccc(C(F)(F)F)c1 (stereo not drawn),·,·,·,·,3%
CNC1CC(N)[C@H](O)[C@@H](O[C@@H]2OC(CO)C3OC4(OC(C(N)CO)C(O)C(O)C4O)O[C@@H]3[C@H]2O)C1O (stereo partly drawn),14%,·,·,-5%,·
NC(=O)C1CCN(c2nc(-c3ccccc3Cl)cs2)CC1,6%,·,·,?,·
CC1(OC(=O)C2CCCC2)C(=O)C=C2C=C(c3ccsc3)N(CC3CC3)C=C2C1=O (stereo not drawn),?,-2%,-2%,?,2%
Cc1cc(NCc2ccccc2)nc2ccccc12,17%,-1%,-14%,?,-5%
CCS(=O)(=O)CCSc1nc2ccccc2s1,·,0%,0%,27%,-19%
Cc1ccnc(OC(C(=O)O)C(OCc2ccccc2)(c2ccc(F)cc2)c2ccc(F)cc2)n1 (stereo not drawn),5%,26%,3%,2%,-3%
CCOc1cc(C(=O)Nc2ccc(S(=O)(=O)NC3=NCCCCC3)cc2)cc(Br)c1OC,?,·,2%,-20%,4%
Cc1ccc2c(c1)sc1nncn12,·,·,·,·,2%
O=C(c1ccccc1S(=O)(=O)NCc1ccccc1)N1CCCC1,15µM*,?,11%,·,5%
